Test results taken from PubChem BioAssay.
Results filed as inconclusive are left out. Activity calls are given as the source filed them.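 The calls were made as follows, unless noted: active = viability increase at or above a cutoff of the median across tested compounds plus 3 SD (cut at about 8.5% in these data, passing the limit was not always enough); inconclusive = some gains above the cutoff, reason not given; inactive = the rest.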

Columns and labels:
[1] = reducers of endogenous Her2 protein level, primary screen, SKBR3 breast tumor cells, AlphaScreen, ATP viability (AID 461;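 active = Her2 level under about 52% in both replicate screens, with viability over 70% of control, limit read from the data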;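 as to Her2 level: lower value means less Her2 protein in the cells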;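 as to viability: percent of carrier control wells set as 100% viability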); conditions: 18-24 h, measured here: SKBR3 viability, ATP luminescence, at 10 µM
[2] = biological target: Receptor tyrosine-protein kinase erbB-2 (Homo sapiens) (UniProt P04626); assay: as above; conditions: 18-24 h, at 10 µM, stronger effect = lower value
[3] = SK-BR-3 cell growth inhibitors, pilot screen, 24 h, human (AID 572;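 active = viability at or below 10% of carrier control in both of two separate runs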;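 also: compound exposure lasted between 18 and 24 h rather than exactly 24 h; 100% = carrier-treated control wells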); conditions: SK-BR-3 viability, CellTiter-Glo luminescence, at 10 µM, stronger effect = lower value
[4] = HUVEC growth inhibition – cell-based, human, primary screen (AID 575;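 active = viability at or below 30% in both replicate assays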;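 also: 100% = median of untreated cell wells with 0.1% DMSO on each plate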); conditions: HUVEC proliferation, CellTiter-Glo luminescence, 72 h; at 10 µM; stronger effect = lower value
[5] = growth inhibitors of H69AR lung tumor, primary screen, human, duplicate replicates (AID 580;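 active = viability at or under a set limit in both replicates, limit being median viability minus 3 SD, cut at about 48% in these data, passing the limit was not always enough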;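 also: 100% = mean luminescence of untreated wells and 0% = no signal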); conditions: H69AR lung tumor cells viability, ATP luminescence, 72 h; at 10 µM; stronger effect = lower value
[6] = reversal of MRP1-mediated doxorubicin resistance, pilot screen, H69AR cells, doxorubicin co-treatment (AID 601;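 active = viability loss from added drug above about 55%, and viability with drug at most 40%, in both replicates, limit read from the data, passing the limit was not always enough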); conditions: CellTiter-Glo, 72 h, at 10 µM; for differential viability (reversal): stronger effect = higher value
[7] = 384-well plate pilot, post-Golgi transport modulator project, inhibition of yeast transport mutant growth (AID 636; in the data active = inhibition above about 31%); conditions: absorbance 615 nm, about 18 h, stronger effect = higher value
[8] = growth suppression of yeast trafficking mutant, preliminary HTS, modulators of trafficking downstream of Golgi apparatus project, 1536-format plate, OD 615 nm (AID 637; in the data active = inhibition above about 30%); conditions: yeast transport mutant growth, absorbance 615 nm, 18 h; stronger effect = higher value
[9] = OD615 S. cerevisiae growth inhibition, permissive medium, pilot counter-assay, permissive growth control for S. cerevisiae lifespan shortening project (AID 705;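 active = growth inhibition above 25% in both replicates, a cutoff set 3 SD above the mean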); conditions: OD615, 24 h, at 10 µM, stronger effect = higher value
[10] = Restrictive medium S. cerevisiae growth inhibition, OD615, pilot screen of yeast lifespan reduction project, restrictive growth control (AID 706;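 active = growth inhibition above a set limit, 3 SD over mean compound inhibition, in both replicates, cut at about 43% in these data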;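 also: modified DeaD lifespan yeast strain shifted to restrictive glucose medium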); conditions: OD615, 48 h, at 10 µM, stronger effect = higher value
[11] = viability gain of MRP-1-high H69AR cells under doxorubicin, pilot screen, MRP-1 activator project, CellTiter-Glo, duplicate (AID 807); conditions: H69AR viability with doxorubicin, CellTiter-Glo luminescence; at 10 µM; stronger effect = higher value;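 also: compound pretreatment 18-22 h then 72 h combined with doxorubicin; 0% = doxorubicin alone and 100% = vehicle without doxorubicin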
[12] = growth suppression of beta-catenin knockout HCT116, pilot screen, human colon tumor cells (AID 823;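 active = cell viability at or below a set limit in both duplicate runs, the limit being the all-compound median minus 4 SD, cut at about 23% in these data, passing the limit was not always enough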;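 also: 0% = wells killed by 20 µM Hyamine and 100% = untreated DMSO cell wells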); conditions: CellTiter-Glo, 60 h, at 10 µM, stronger effect = lower value
[13] = growth suppression of PTEN-deleted HCT116, pilot screen, cell-based, HCT116 clonal line, CellTiter-Glo (AID 824;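 active = viability at or below 27.92% in each of two runs, the all-compound median minus 4 SD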;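 also: 0% = 20 µM Hyamine control and 100% = vehicle cell control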); conditions: 60 h, at 10 µM, stronger effect = lower value
[14] = inhibitors of the yeast RAM network, pilot screen, dse1pr::URA3 reporter, 5-FOA selection (AID 869;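 active = inhibition over a set limit, the all-compound mean plus 3 SD, in both replicate runs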;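 also: 0% = DMSO wells with no growth and 100% = 10 µM 1-NA-PP1 with full growth; RAM network block rescues cells from 5-FOA so hits raise OD615 growth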); conditions: S. cerevisiae dse1pr::URA3 5-FOA growth, OD615, 2 d; at 10 µM; stronger effect = higher value; strain carries analog-sensitive mutant Cbk1 kinase
[15] = RAM signaling pathway blockade in yeast – S. cerevisiae, Pdr1DBD-CYC8 efflux-inhibited sensitized strain, primary screen (AID 1298;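 active = RAM network inhibition above 8.4% in each of two replicates, 3 SD over the compound average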;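 also: 0% = DMSO untreated cells without growth and 100% = 10 µM 1-NA-PP1 full growth; higher means more yeast growth rescued from 5-FOA killing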); conditions: S. cerevisiae cbk1-as DSE1-URA3 strain, 5-FOA growth OD615, 2 d; at 50 µM; stronger effect = higher value
[16] = H69AR cells + 2 uM doxorubicin, measured here: viability with 2 uM doxorubicin, stronger effect = lower value
[17] = H69AR cells, compound alone cytotoxicity

Chain of Receptor tyrosine-protein kinase erbB-2 (Homo sapiens) (P04626 whole entry, looked up): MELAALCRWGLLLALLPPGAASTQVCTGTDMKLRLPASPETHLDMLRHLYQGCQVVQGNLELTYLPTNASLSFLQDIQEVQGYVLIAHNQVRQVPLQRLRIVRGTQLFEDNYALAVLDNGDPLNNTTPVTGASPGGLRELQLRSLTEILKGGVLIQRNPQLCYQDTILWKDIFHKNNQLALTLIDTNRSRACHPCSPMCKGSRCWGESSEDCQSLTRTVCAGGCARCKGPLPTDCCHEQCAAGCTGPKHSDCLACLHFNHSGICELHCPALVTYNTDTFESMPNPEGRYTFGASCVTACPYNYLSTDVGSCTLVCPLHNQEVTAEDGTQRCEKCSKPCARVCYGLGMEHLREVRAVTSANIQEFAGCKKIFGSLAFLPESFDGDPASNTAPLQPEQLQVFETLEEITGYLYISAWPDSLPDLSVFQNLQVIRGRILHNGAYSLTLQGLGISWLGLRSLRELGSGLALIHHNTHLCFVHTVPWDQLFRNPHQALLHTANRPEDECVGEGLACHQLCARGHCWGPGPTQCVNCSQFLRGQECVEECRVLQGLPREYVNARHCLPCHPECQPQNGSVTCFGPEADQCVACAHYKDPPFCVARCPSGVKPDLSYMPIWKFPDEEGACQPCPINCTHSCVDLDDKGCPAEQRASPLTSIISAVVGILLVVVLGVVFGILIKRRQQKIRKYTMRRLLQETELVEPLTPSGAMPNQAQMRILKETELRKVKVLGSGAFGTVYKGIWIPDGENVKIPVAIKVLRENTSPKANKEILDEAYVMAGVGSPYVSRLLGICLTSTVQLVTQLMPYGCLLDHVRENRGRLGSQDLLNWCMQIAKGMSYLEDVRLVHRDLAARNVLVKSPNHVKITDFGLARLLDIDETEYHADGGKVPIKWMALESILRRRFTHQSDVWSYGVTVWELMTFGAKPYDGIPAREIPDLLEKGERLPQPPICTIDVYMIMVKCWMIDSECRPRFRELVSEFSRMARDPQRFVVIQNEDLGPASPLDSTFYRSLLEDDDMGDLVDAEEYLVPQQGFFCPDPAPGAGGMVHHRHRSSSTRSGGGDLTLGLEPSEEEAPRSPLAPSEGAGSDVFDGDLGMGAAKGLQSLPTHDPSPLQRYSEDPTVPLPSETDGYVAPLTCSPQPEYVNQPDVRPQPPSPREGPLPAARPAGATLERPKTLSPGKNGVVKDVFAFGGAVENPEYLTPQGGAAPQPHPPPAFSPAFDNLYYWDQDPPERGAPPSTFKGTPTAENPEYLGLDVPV

| SMILES | viability [1] | Her2 level [2] | viability [3] | viability [4] | viability [5] | differential viability (reversal) ([6]; H69AR cells + 2 uM doxorubicin) | viability [6, 16] | viability [6, 17] | inhibition [7] | inhibition [8] | growth inhibition [9] | growth inhibition [10] | viability increase [11] | viability [12] | viability [13] | inhibition [14] | RAM network inhibition [15] |
| --- | --- | --- | --- | --- | --- | --- | --- | --- | --- | --- | --- | --- | --- | --- | --- | --- | --- |
| CCn1cc(C(=O)NCC2CCCO2)c(=O)c2cc(S(=O)(=O)N(C)C3CCCCC3)ccc21 (stereo not drawn) | 83.5% | 93.5% (inactive) | 83.5% (inactive) | 69.5% (inactive) | 68.5% (inactive) | -11.5% (inactive) | 80% | 68.5% | -1.41% (inactive) | 1.5% (inactive) | -2.38% (inactive) | -2.37% (inactive) | -5.22% (inactive) | 88.9% (inactive) | 87% (inactive) | 4.23% (inactive) | -0.83% (inactive) |
| CCc1ccc(C2CC(c3cccc(OC)c3)n3nc(N)nc3N2)cc1 (stereo not drawn) | 90% | 92% (inactive) | 90% (inactive) | 113% (inactive) | 105% (inactive) | 7.42% (inactive) | 97.5% | 105% | 2.31% (inactive) | 4.83% (inactive) | -0.21% (inactive) | 12% (inactive) | 2.74% (inactive) | 93.3% (inactive) | 81.1% (inactive) | 1.21% (inactive) | 4.95% (inactive) |
| Cc1cc(NC(=O)c2cccc(S(=O)(=O)N3CC(c4ccccc4)CC3=O)c2)no1 (stereo not drawn) | 92% | 97.5% (inactive) | 92% (inactive) | 98.8% (inactive) | 97.6% (inactive) | 6.25% (inactive) | 91.3% | 97.6% | -6.4% (inactive) | 3.33% (inactive) | -15.3% (inactive) | -8.59% (inactive) | 1.83% (inactive) | 96.8% (inactive) | 90.5% (inactive) | 1.83% (inactive) | 5.71% (inactive) |
| N#C/C(C(=O)N1CCOCC1)=C1/SC=C(c2ccccc2)N1c1ccccc1 | 102% | 92% (inactive) | 102% (inactive) | 107% (inactive) | 96.1% (inactive) | 4.83% (inactive) | 91.3% | 96.1% | -7.57% (inactive) | 1.67% (inactive) | -1.56% (inactive) | -17.9% (inactive) | -1.27% (inactive) | 96.6% (inactive) | 95% (inactive) | 2.57% (inactive) | 1.55% (inactive) |
| CC(NC(=O)c1noc2c1CCCCC2)c1ccccc1 (stereo not drawn) | 85.5% | 93.5% (inactive) | 85.5% (inactive) | 89.1% (inactive) | 110% (inactive) | 18.1% (inactive) | 91.7% | 110% | -3.59% (inactive) | -2% (inactive) | -16.4% (inactive) | -14.1% (inactive) | 1.66% (inactive) | 100% (inactive) | 102% (inactive) | -0.27% (inactive) | 1.85% (inactive) |
| O=C1CC(c2ccccc2)CC(O)=C1C=NCCN1CCOCC1 (stereo not drawn) | 96.5% | 85.5% (inactive) | 96.5% (inactive) | 85.7% (inactive) | 102% (inactive) | 5.44% (inactive) | 96.2% | 102% | -7.97% (inactive) | -1.48% (inactive) | -4.59% (inactive) | 9.74% (inactive) | 0.42% (inactive) | 94.7% (inactive) | 93.2% (inactive) | 1.16% (inactive) | -0.52% (inactive) |
| COc1cccc(-c2nc(CS(=O)(=O)CC(=O)N3CCN(c4ccccn4)CC3)c(C)o2)c1 | 90% | 112% (inactive) | 90% (inactive) | 81% (inactive) | 90.9% (inactive) | 12.7% (inactive) | 78.3% | 90.9% | -4% (inactive) | 3.61% (inactive) | 0.71% (inactive) | -2.45% (inactive) | -0.47% (inactive) | 73.3% (inactive) | 71.6% (inactive) | 0.835% (inactive) | 5.35% (inactive) |
| CCCOc1ccc(NC2=CC(=O)CC(C)(C)C2)cc1 | 100% | 103% (inactive) | 100% (inactive) | 87.2% (inactive) | 100% (inactive) | 7.44% (inactive) | 93% | 100% | -6.89% (inactive) | 2.13% (inactive) | -2.65% (inactive) | -14.7% (inactive) | 1.27% (inactive) | 95.4% (inactive) | 94.2% (inactive) | 3.14% (inactive) | 6.91% (inactive) |
| Cc1cc(N=Cc2cc(Br)ccc2O)no1 | 108% | 118% (inactive) | 108% (inactive) | 74.4% (inactive) | 73.1% (inactive) | -28.9% (inactive) | 102% | 73.1% | -3.72% (inactive) | -6.67% (inactive) | -13% (inactive) | -22.7% (inactive) | -2.84% (inactive) | 90.8% (inactive) | 95.8% (inactive) | 0.26% (inactive) | -1.15% (inactive) |
